# Source: ChEMBL document CHEMBL3433997, “St. Jude Leishmania screening dataset” (2016)
# Tests used:
# Assay type in all cases: functional
# [1] = molecular target: Solute carrier family 2, facilitated glucose transporter member 1 (Homo sapiens) (UniProt P11166); assay: ST_JUDE_LEISH: Cytotoxicity at 2uM final concentration against transgenic Leishmania Mexicana promastigotes LmGLUT1 that are glucose transport deficient and complemented with the human glucose transporter GLUT1. Activity is measured by DNA content using SYBR green in vitro
# Chain of Solute carrier family 2, facilitated glucose transporter member 1 (Homo sapiens) (P11166 whole entry): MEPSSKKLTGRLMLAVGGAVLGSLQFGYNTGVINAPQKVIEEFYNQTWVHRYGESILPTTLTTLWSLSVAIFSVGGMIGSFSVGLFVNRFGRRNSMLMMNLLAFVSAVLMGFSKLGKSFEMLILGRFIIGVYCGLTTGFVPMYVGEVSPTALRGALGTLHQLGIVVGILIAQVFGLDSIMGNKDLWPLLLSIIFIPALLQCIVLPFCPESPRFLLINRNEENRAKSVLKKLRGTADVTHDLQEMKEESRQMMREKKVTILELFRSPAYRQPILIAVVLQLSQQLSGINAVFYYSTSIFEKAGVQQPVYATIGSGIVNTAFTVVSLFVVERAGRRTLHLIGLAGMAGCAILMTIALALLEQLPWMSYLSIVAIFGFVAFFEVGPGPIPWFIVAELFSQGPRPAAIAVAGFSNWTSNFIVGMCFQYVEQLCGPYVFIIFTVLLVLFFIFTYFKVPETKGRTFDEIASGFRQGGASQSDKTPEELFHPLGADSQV
# [2] = molecular target: Hexose transporter 1 (Plasmodium falciparum) (UniProt O97467); assay: ST_JUDE_LEISH: Cytotoxicity at 2uM final concentration against transgenic Leishmania Mexicana promastigotes LmPfHT that are glucose transport deficient and complemented with the Plasmodium falciparum hexose transporter. Activity is measured by DNA content using SYBR green in vitro
# [3] = molecular target: Glucose transporter (Leishmania mexicana) (UniProt O61059); assay: ST_JUDE_LEISH: Cytotoxicity at 2uM final concentration against transgenic Leishmania Mexicana promastigotes LmGT2 that are glucose transport deficient and complemented with the L. Mexicana glucose transporter 2. Activity is measured by DNA content using SYBR green in vitro
Compound,inhibition [1] [%],inhibition [2] [%],inhibition [3] [%]
COc1ccc2[nH]ccc(=NN=Cc3cccc(Cl)c3)c2c1,15.1,14.8,11.7
CCCNCc1ccc(-c2ccc(CN(CCOC)C(=O)CCCOCc3ccccc3)cc2)nc1,3.08,1.41,0.45
Oc1ccc(Cl)cc1CN1CCC2(CCCN(CC3CCC3)C2)C1 (centres undefined),-3,-0.63,1.23
NC1CCN(Cc2cccc(-c3csc(-c4nc5ccccc5[nH]4)c3)c2)C1 (centres undefined),2.21,1.55,4.6
O=C1C(C2CCC(c3ccc(Cl)cc3)CC2)=C2OCC3COC2(O3)c2ccccc21 (centres undefined),1.13,0.99,-0.99
Cc1nc(N)nc(N)c1CCCOc1cccc(Cl)c1,7.39,7.51,-0.98
COc1ccccc1C1CN(CCNC(=O)c2nc(C)c[nH]2)Cc2ccccc2O1 (centres undefined),0.43,2.02,5.66
COc1cc(-c2nc(C(C)(C)CN)[nH]c2-c2ccncc2)ccc1Br,7.38,11.3,4.8
CCOc1cc(C(=O)NCCN(CC)c2cccc(C)c2)ccc1-c1nc2cc(Cl)ccc2[nH]1,3.14,1.88,1.84
Cc1ccc(F)c(C(=O)Nc2cccc(-c3nn4ccccc4c3-c3ccnc(Nc4cccc(F)c4)n3)c2)c1F,9.44,8.92,6.93
O=C(Nc1ccc(-c2nc3ccccc3[nH]2)cc1)c1ccc(S(=O)(=O)N2CCc3ccccc32)cc1,2.92,0.13,3.39
Cc1cc(NCCC(=O)Nc2ccccc2)nc(NCCc2ccccc2)n1,3.62,1.77,0.45
Cc1[nH]c2ccccc2c1C1CCN(CCCCNC(=O)c2ccc(-c3ccc(C#N)cc3)cc2)CC1,11.2,9.94,10.3
Ic1cc(CNC2CCCCC2)ccc1OCc1cccc(COc2ccc(CNC3CCCCC3)cc2I)c1,4.09,3.76,2.65
CCc1nn2c(Nc3ccncc3)cc(C)nc2c1-c1ccccc1,3.36,3.33,1.85
Cc1c(-c2cccc(C(C)(C)NC3CCN(Cc4ccccc4)CC3)c2)cnc(N)c1C,2.58,0.02,2.38
Cc1cc2c(cc1C(F)(F)F)N(C(=O)Nc1cc(C(=O)NCCN(C)C)cc(C(F)(F)F)c1)CC2,4.3,2.66,3.69

Compound,inhibition [1] [%],inhibition [2] [%],inhibition [3] [%]
CN1CCN(CCCN(Cc2cccc(-c3ccc(CNCCc4ccccc4)cc3)c2)C(=O)Nc2ccccc2)CC1,2.48,7.14,1.35
N#Cc1ccc(-c2ccc(C(=O)Nc3ccc4c(c3)CCN(C3CCC3)CC4)nc2)cc1,3.57,3.06,2.04
O=[N+]([O-])c1cccc(CNCC2CCC(CNCc3cccc([N+](=O)[O-])c3)CC2)c1 (centres undefined),2.25,-2.59,1.26
COc1cc(NC(=O)/C=C/c2cccc3ccoc23)ccc1OCCN(C(C)C)C(C)C,9.36,3.8,1.81
CCN(CC)CCCNCc1ccc(-c2ccc(C(F)(F)F)cc2)cc1,5.63,2.78,-0.45
Cc1[nH]c2ccc(O)cc2c1C1CCN(CCCCCNC(=O)/C=C/c2ccc(Cl)c(Cl)c2)CC1,0.59,0.7,0.96
O=C(Nc1ccc(-c2csc(-c3nc4ccccc4[nH]3)c2)cc1)Nc1ccc(F)c(F)c1F,0.67,2.98,2.02
Oc1ccc(CC2CCCN(c3nc(NCCCOc4ccccc4-c4ccccc4)nc(N4CCNCC4)n3)C2)cc1 (centres undefined),-0.74,-1.72,-1.02
Cc1ccc2[nH]c(-c3ccc(C=CC(=O)NC4CCN(Cc5ccccc5)CC4)cc3)nc2c1,2.64,3.29,5.84
COc1ccc(CCN(C)CCCCc2ccc(NC(=O)c3cccc4c(=O)c5cc(F)ccc5sc34)cc2)cc1OC,9.78,4.42,2.03
COc1cccc2c(N/N=C/c3cccc([N+](=O)[O-])c3)ccnc12,13.4,10.8,8.14
O=C(c1ccc(-c2ccc(-c3nc4cc(F)ccc4[nH]3)cc2)cc1)N1CCCCC1CN1CCC(O)C1 (centres undefined),4.53,4.9,1.78
Cc1cc(N[C@@H](Cc2ccccc2)C(=O)NCc2cccs2)nc(NCCc2ccccn2)n1,6.58,3.27,1.45
OC(CNc1ccnc(Nc2ccc(Cl)cc2)n1)c1cccc(C(F)(F)F)c1 (centres undefined),1.93,2.79,0.49
O=C(COC(=O)c1cccc(S(=O)(=O)N2CCc3ccccc32)c1)NNC(=O)c1cccs1,4.4,4.13,2.91
Nc1c2ccccc2nc2cc(Cl)ccc12,3.29,1.91,1.91
